# Measurements published in paper PMC7862700, “An all-to-all approach to the identification of sequence-specific readers for epigenetic DNA modifications on cytosine”.
# How the values were obtained:
# Test in all cases: DAPPL (digital affinity profiling via proximity ligation, sequencing); 10 mM Tris-HCl pH 7.5, 50 mM NaCl, 1 mM DTT, 4% glycerol, room temperature, 30 min; GST-TFs on glutathione beads, 16-mer random dsDNA library, 0.1% formaldehyde crosslink after washing; high values mean tight binding
# FLI1 = target: T1, FLI1 (Homo sapiens, UniProt Q01543 1-452); conditions: protein: recombinant; tags: N-terminal GST; dsDNA, one strand shown
# T1 sequence: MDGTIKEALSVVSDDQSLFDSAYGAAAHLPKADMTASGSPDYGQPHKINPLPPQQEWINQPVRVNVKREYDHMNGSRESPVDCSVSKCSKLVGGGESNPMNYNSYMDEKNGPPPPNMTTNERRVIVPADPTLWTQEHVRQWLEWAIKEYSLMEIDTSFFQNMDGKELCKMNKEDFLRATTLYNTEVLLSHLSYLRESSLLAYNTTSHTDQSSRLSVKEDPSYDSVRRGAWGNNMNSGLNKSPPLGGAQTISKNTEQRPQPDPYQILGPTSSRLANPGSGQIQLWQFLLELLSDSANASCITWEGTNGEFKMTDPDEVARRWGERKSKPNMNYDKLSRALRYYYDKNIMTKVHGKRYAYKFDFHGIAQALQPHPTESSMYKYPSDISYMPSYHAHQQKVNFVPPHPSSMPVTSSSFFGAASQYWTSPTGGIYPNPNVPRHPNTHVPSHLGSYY
# Outline: (§1)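 A tag-only sample was pooled with DNA-barcoded human transcription factors that had been expressed in yeast as GST fusions and captured on glutathione beads. The pools were incubated for 30 min at room temperature with 200 nmole of a random double-stranded 16-mer DNA library in Tris/NaCl/DTT/glycerol buffer, then washed, crosslinked with 0.1% formaldehyde, proximity-ligated (BsaI/T4 ligase, 1 h, 37 °C), PCR-amplified and sequenced on an Illumina NextSeq500. Binding signal is each hexamer's read frequency for a factor divided by its frequency for the tag-only sample.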
# ELK1 = target: T2, ELK1 (Homo sapiens, UniProt P19419 1-428); conditions: protein: recombinant; tags: N-terminal GST; dsDNA, one strand shown
# T2 sequence: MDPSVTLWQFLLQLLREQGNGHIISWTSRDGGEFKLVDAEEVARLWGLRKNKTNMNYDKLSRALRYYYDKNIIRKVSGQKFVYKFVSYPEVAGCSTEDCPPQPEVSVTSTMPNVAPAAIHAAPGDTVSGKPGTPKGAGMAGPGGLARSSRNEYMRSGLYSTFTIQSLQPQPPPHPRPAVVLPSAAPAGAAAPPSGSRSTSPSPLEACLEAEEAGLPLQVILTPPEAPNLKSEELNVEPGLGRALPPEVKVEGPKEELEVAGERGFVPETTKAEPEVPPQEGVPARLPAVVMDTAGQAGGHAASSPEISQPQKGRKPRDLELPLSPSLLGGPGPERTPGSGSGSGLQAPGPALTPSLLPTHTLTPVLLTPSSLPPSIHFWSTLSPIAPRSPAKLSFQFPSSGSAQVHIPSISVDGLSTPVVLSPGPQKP
# Outline: as §1
# GABPA = target: T3, GABPA (Homo sapiens, UniProt Q06546 1-454); conditions: protein: recombinant; tags: N-terminal GST; dsDNA, one strand shown
# T3 sequence: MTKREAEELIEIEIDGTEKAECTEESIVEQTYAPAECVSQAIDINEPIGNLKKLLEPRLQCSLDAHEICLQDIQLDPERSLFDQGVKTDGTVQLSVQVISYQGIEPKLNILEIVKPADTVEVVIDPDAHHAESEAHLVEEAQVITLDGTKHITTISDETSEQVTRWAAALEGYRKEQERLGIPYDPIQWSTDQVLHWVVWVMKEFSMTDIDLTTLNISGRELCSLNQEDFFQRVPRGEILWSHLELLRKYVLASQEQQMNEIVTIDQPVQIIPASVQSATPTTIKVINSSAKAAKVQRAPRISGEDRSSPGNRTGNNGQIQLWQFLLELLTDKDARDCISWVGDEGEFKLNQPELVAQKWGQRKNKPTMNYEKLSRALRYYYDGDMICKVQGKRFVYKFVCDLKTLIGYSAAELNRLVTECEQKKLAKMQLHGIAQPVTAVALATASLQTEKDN
# Outline: as §1
# ERG = target: T4, ERG (Homo sapiens, UniProt P11308 1-479); conditions: protein: recombinant; tags: N-terminal GST; dsDNA, one strand shown
# T4 sequence: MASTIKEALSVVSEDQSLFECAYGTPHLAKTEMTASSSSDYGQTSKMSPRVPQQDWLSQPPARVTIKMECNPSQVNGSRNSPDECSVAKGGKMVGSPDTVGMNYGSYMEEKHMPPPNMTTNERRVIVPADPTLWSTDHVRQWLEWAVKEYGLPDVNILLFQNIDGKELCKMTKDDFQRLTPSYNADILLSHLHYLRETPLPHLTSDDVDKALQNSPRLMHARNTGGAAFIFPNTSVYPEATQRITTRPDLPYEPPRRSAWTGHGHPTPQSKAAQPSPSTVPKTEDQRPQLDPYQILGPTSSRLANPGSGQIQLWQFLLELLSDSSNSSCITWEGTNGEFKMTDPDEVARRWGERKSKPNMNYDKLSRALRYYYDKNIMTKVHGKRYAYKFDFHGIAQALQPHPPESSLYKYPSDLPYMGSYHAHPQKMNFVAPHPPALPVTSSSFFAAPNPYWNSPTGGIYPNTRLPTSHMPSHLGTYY
# Outline: as §1
# ELF1 = ELF1 (Homo sapiens, UniProt P32519 1-619); conditions: protein: recombinant; tags: N-terminal GST; dsDNA, one strand shown
# Outline: as §1
# EHF = target: T5, EHF (Homo sapiens, UniProt Q9NZC4 1-300); conditions: protein: recombinant; tags: N-terminal GST; dsDNA, one strand shown
# T5 sequence: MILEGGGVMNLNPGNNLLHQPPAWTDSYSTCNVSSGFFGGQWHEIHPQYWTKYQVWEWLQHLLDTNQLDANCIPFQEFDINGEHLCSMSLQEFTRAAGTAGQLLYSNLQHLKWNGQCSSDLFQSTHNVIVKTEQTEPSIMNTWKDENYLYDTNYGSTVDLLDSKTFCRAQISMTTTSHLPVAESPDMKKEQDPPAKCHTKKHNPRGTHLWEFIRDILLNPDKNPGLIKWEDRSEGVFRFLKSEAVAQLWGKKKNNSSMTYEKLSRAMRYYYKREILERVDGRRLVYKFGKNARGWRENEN
# Outline: as §1
# SPI1 = SPI1 (Homo sapiens, UniProt P17947 1-270); conditions: protein: recombinant; tags: N-terminal GST; dsDNA, one strand shown
# Outline: as §1
# SPIB = SPIB (Homo sapiens, UniProt Q01892 1-262); conditions: protein: recombinant; tags: N-terminal GST; dsDNA, one strand shown
# Outline: as §1
# ELK3 = target: T6, ELK3 (Homo sapiens, UniProt P41970 1-407); conditions: protein: recombinant; tags: N-terminal GST; dsDNA, one strand shown
# T6 sequence: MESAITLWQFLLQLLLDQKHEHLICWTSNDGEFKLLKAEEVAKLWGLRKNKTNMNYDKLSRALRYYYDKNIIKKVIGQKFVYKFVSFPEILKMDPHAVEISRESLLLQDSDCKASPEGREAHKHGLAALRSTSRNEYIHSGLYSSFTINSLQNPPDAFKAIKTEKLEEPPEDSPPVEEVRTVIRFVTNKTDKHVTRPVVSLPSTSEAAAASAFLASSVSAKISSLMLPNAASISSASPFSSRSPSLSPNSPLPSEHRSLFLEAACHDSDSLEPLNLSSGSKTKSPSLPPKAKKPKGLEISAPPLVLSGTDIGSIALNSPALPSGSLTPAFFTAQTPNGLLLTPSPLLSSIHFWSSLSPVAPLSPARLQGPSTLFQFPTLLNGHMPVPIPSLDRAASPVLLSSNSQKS
# Outline: as §1
# FEV = target: T7, FEV (Homo sapiens, UniProt Q99581 1-238); conditions: protein: recombinant; tags: N-terminal GST; dsDNA, one strand shown
# T7 sequence: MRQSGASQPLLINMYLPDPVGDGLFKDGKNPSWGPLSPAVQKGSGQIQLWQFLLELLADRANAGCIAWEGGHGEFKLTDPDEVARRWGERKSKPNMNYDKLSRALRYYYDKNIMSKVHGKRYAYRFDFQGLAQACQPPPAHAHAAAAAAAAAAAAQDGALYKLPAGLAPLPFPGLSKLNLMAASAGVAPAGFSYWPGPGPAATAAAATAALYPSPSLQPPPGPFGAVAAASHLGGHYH
# Outline: as §1
# ETV5 = ETV5 (Homo sapiens, UniProt P41161 1-510); conditions: protein: recombinant; tags: N-terminal GST; dsDNA, one strand shown
# Outline: as §1
# HSF1 = HSF1 (Homo sapiens, UniProt Q00613 1-529); conditions: protein: recombinant; tags: N-terminal GST; chain copies: 3; dsDNA, one strand shown
# Outline: as §1
# SPIC = target: T8, SPIC (Homo sapiens, UniProt Q8N5J4 1-248); conditions: protein: recombinant; tags: N-terminal GST; dsDNA, one strand shown
# T8 sequence: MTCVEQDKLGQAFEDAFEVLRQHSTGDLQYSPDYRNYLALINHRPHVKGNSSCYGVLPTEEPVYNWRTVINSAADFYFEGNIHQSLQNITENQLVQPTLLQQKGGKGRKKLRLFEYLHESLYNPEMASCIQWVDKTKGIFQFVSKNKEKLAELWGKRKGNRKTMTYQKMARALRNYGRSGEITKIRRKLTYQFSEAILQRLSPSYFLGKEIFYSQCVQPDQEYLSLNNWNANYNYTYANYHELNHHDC
# Outline: as §1
# ELF4 = ELF4 (Homo sapiens, UniProt Q99607 1-663); conditions: protein: recombinant; tags: N-terminal GST; dsDNA, one strand shown
# Outline: as §1
# ELK4 = target: T9, ELK4 (Homo sapiens, UniProt P28324-2 1-405); conditions: protein: recombinant; tags: N-terminal GST; dsDNA, one strand shown
# T9 sequence: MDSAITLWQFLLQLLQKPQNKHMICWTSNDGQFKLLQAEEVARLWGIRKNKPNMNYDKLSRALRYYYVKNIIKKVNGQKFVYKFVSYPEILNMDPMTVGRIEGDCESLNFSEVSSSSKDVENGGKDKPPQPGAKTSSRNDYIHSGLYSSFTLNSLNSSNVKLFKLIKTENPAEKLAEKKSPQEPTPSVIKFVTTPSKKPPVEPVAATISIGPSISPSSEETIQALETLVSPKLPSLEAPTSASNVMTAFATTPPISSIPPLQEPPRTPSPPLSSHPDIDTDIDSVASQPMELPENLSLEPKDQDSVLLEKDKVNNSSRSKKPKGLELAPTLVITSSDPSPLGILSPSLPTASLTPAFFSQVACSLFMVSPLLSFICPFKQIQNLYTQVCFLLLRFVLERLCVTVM
# Outline: as §1
# ETV2 = target: T10, ETV2 (Homo sapiens, UniProt O00321 1-342); conditions: protein: recombinant; tags: N-terminal GST; dsDNA, one strand shown
# T10 sequence: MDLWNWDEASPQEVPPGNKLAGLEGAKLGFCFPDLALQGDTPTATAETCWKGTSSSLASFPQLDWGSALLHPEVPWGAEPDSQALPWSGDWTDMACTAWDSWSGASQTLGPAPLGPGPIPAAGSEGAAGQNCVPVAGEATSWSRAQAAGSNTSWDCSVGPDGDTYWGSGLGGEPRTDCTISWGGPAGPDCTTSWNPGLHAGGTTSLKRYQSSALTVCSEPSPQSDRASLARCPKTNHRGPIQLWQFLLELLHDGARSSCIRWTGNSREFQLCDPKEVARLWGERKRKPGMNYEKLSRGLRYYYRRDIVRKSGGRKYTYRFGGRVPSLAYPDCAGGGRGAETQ
# Outline: as §1
# ELF3 = target: T11, ELF3 (Homo sapiens, UniProt P78545 1-371); conditions: protein: recombinant; tags: N-terminal GST; dsDNA, one strand shown
# T11 sequence: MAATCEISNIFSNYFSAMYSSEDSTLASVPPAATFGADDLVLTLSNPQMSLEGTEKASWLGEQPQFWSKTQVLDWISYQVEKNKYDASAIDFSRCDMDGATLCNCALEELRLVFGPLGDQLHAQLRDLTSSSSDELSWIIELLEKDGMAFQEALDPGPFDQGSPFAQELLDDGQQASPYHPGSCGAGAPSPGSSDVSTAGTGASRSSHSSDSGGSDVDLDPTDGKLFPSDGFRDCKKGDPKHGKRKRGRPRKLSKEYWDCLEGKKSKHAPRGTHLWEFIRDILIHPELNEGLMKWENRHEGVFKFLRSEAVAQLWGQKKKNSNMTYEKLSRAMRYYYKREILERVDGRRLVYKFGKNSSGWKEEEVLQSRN
# Outline: as §1
# CRX = CRX (Homo sapiens, UniProt O43186 1-299); conditions: protein: recombinant; tags: N-terminal GST; dsDNA, one strand shown
# Outline: as §1
# ETV1 = ETV1 (Homo sapiens, UniProt P50549 1-477); conditions: protein: recombinant; tags: N-terminal GST; dsDNA, one strand shown
# Outline: as §1
# ETV5, sequence (P41161 whole entry): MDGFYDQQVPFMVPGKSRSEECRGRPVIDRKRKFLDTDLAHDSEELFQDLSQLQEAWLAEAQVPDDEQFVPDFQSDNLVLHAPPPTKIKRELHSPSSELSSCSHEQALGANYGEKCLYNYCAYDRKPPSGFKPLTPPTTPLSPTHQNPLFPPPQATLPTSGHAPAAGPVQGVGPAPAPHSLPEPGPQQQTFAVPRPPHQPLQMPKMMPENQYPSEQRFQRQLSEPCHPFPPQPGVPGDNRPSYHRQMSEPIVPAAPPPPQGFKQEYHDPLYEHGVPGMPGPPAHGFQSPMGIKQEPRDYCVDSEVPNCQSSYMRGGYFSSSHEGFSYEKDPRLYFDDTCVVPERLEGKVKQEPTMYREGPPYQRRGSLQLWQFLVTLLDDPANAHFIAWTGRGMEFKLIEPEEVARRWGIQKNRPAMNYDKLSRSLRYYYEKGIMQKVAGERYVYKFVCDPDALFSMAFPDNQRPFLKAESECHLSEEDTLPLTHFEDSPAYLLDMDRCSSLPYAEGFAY
# ETV1, sequence (P50549 whole entry): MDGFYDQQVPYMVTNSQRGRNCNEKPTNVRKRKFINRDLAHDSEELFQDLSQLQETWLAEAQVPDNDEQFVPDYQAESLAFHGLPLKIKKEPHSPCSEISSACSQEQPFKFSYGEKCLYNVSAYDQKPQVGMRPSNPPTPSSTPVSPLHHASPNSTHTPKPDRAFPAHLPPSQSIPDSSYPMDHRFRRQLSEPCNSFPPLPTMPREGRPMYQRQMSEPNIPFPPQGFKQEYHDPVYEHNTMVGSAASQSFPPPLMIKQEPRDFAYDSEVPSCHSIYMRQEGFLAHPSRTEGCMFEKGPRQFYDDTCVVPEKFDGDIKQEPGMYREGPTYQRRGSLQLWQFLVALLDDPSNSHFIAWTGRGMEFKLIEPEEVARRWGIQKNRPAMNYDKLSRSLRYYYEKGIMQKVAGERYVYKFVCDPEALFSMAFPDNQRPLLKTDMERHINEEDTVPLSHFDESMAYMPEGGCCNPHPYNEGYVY
# ELF1, sequence (P32519 whole entry): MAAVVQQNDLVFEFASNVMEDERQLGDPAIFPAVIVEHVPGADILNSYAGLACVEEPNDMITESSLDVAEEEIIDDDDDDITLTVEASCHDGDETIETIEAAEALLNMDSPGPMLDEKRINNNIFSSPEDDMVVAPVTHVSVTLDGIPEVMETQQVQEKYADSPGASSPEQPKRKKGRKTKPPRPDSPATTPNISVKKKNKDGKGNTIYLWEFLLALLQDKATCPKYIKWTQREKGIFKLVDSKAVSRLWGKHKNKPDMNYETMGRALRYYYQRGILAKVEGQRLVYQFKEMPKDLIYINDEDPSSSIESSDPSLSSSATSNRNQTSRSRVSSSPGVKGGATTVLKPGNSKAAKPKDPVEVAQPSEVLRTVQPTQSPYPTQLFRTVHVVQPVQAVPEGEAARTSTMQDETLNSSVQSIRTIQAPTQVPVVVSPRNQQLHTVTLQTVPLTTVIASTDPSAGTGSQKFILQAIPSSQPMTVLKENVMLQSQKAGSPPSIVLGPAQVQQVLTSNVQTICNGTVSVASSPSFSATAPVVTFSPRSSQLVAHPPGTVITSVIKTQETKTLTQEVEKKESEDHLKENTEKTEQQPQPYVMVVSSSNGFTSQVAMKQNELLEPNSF
# SPIB, sequence (Q01892 whole entry): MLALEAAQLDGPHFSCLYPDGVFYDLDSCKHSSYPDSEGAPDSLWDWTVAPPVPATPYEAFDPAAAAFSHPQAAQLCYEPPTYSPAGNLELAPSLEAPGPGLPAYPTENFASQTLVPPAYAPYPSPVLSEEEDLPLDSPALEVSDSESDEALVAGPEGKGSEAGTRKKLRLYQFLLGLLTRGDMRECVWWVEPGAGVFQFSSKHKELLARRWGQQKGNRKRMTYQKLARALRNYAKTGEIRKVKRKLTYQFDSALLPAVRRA
# ELF4, sequence (Q99607 whole entry): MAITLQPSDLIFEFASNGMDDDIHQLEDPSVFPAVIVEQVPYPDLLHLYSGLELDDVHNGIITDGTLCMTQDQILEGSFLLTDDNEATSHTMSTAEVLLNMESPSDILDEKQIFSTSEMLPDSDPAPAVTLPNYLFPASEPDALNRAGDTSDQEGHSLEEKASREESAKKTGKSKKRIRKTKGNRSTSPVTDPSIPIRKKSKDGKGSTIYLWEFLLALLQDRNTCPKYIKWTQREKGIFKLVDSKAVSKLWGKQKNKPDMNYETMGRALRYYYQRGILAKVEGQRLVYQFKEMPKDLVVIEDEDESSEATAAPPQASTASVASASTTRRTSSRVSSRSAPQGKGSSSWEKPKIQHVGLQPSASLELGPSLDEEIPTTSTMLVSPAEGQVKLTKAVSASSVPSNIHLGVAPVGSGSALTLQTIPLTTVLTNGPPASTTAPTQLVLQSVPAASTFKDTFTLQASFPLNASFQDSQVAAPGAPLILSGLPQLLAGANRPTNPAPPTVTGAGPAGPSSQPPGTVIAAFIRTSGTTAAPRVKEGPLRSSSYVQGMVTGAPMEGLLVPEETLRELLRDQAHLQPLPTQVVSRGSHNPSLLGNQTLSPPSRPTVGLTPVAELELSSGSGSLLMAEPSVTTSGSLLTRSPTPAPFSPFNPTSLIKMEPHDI
# CRX, sequence (O43186 whole entry): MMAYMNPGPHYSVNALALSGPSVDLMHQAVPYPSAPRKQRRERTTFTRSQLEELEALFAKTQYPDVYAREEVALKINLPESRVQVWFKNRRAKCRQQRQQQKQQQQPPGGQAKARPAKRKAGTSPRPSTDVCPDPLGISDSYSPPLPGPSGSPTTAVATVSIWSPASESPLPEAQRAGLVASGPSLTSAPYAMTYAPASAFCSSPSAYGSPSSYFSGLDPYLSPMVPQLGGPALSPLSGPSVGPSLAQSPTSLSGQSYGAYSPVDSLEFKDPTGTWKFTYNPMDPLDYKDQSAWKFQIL
# HSF1, sequence (Q00613 whole entry): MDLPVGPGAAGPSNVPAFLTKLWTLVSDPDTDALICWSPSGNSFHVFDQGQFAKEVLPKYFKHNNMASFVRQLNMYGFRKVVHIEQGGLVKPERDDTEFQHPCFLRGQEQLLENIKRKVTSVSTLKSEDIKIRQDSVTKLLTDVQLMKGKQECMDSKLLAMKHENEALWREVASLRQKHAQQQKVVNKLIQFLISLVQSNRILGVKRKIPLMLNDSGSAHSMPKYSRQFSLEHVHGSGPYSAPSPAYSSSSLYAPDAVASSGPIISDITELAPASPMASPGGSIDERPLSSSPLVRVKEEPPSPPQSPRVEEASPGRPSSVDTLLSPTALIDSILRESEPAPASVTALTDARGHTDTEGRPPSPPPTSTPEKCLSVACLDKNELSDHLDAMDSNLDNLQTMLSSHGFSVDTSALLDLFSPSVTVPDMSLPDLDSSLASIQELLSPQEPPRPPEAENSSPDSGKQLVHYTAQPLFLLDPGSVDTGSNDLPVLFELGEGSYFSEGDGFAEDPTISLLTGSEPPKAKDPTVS
sequence,measurement,setting,value
AATGGT,binding signal,FLI1,"1.52 fold enrichment (6-mer frequency, TF over GST control)"
same,binding signal,ELK1,"1.38 fold enrichment (6-mer frequency, TF over GST control)"
same,binding signal,GABPA,"1.36 fold enrichment (6-mer frequency, TF over GST control)"
same,binding signal,ERG,"1.42 fold enrichment (6-mer frequency, TF over GST control)"
same,binding signal,ELF1,"1.42 fold enrichment (6-mer frequency, TF over GST control)"
same,binding signal,EHF,"1.4 fold enrichment (6-mer frequency, TF over GST control)"
same,binding signal,SPI1,"1.43 fold enrichment (6-mer frequency, TF over GST control)"
same,binding signal,SPIB,"1.52 fold enrichment (6-mer frequency, TF over GST control)"
same,binding signal,ELK3,"1.41 fold enrichment (6-mer frequency, TF over GST control)"
same,binding signal,FEV,"1.27 fold enrichment (6-mer frequency, TF over GST control)"
same,binding signal,ETV5,"1.46 fold enrichment (6-mer frequency, TF over GST control)"
same,binding signal,HSF1,"1.05 fold enrichment (6-mer frequency, TF over GST control)"
same,binding signal,SPIC,"1.35 fold enrichment (6-mer frequency, TF over GST control)"
same,binding signal,ELF4,"1.43 fold enrichment (6-mer frequency, TF over GST control)"
same,binding signal,ELK4,"1.38 fold enrichment (6-mer frequency, TF over GST control)"
same,binding signal,ETV2,"1.32 fold enrichment (6-mer frequency, TF over GST control)"
same,binding signal,ELF3,"1.25 fold enrichment (6-mer frequency, TF over GST control)"
same,binding signal,CRX,"1.1 fold enrichment (6-mer frequency, TF over GST control)"
same,binding signal,ETV1,"1.43 fold enrichment (6-mer frequency, TF over GST control)"
